Laboratory results: ChEMBL document CHEMBL3988442, “University of Dundee, Small-Polar-MMV Screening Library” (2021)
For some assays here: Entries with a potency or affinity are not part of this list.

Experiments:
Design in all cases: scale not given: direction of the effect not stated beside the values
[1] = target: Protein translocase subunit SecA (Escherichia coli (strain K12)) (UniProt P10408); assay: Assay to Identify E. coli SecA ATPase Inhibitors; assay type: functional; conditions: 30 µM
Chain of Protein translocase subunit SecA (Escherichia coli (strain K12)) (P10408 whole entry): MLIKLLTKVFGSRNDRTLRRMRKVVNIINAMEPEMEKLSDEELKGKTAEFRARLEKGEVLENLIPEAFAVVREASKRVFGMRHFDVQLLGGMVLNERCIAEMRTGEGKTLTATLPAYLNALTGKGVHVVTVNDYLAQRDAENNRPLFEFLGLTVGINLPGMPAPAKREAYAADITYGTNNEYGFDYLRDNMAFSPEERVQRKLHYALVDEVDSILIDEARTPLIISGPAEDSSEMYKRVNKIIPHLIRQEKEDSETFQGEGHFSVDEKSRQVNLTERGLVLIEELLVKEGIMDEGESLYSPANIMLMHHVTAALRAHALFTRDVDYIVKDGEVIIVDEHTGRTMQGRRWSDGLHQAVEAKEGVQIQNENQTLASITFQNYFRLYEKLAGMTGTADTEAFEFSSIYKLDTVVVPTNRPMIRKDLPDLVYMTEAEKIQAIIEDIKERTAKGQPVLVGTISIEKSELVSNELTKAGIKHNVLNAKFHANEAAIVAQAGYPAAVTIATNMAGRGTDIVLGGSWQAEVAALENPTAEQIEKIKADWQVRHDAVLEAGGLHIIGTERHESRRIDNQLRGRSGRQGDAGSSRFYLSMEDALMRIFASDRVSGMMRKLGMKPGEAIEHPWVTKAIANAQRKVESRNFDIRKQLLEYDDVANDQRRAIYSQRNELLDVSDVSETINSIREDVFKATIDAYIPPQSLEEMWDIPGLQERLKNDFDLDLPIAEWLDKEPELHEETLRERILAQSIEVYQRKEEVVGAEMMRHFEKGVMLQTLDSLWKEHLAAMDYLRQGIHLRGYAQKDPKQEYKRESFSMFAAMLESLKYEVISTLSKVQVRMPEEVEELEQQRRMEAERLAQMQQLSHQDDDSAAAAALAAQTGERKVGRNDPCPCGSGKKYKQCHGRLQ

[2] = target: T1, Ubiquitin-activating enzyme e1, putative (Leishmania donovani (strain BPK282A1)) (UniProt E9BSI1); assay: Leishmania donovani Ubiquitin Activating Enzyme (LdE1); assay type: functional; conditions: 30 µM
T1 sequence (whole entry): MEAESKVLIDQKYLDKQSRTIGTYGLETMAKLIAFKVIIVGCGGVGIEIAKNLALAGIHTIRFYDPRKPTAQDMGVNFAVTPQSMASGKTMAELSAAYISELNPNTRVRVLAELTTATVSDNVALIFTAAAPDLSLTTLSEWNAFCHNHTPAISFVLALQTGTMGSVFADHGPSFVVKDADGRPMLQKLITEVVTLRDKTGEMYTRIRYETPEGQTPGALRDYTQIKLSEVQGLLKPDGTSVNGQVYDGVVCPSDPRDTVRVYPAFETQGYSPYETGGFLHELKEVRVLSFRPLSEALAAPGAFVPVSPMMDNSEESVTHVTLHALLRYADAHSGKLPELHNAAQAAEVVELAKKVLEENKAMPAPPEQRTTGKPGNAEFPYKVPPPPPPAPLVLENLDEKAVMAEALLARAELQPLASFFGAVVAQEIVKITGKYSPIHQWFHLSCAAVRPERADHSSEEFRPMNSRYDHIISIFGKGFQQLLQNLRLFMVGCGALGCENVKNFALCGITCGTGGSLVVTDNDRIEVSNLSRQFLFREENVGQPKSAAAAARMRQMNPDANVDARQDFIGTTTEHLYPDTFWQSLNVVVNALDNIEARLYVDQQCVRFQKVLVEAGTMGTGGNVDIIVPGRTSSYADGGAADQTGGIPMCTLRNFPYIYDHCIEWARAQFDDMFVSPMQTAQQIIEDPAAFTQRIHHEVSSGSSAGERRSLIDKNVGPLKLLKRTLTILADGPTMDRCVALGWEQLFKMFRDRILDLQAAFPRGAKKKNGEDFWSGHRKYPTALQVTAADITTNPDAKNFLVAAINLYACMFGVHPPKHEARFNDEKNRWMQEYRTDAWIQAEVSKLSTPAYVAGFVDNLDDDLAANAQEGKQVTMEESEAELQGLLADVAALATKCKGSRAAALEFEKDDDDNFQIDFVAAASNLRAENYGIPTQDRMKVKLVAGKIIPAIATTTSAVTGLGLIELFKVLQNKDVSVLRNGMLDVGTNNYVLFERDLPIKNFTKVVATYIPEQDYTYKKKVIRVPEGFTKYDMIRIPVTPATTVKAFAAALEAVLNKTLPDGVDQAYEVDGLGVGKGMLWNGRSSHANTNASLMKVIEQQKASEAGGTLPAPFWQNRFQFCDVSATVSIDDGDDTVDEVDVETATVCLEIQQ

[3] = target: AMP-activated protein kinase, AMPK (Homo sapiens) (UniProt P54646+O43741+P54619+Q9UGJ0+Q9Y478+Q13131+Q9UGI9); assay: AMP-dependent Kinase enzyme assay. An in vitro enzyme assay that detects ADP turnover that is directly proportional to AMPK activity. This uses naive AMPK that is activated during the assay with MK-8722; assay type: functional; conditions: 30 µM
[4] = target: Sialic acid-binding Ig-like lectin 9 (Homo sapiens) (UniProt Q9Y336); assay: Hs-Siglec9 ALPHAscreen SOP 20170721; conditions: 10 µM
Chain of Sialic acid-binding Ig-like lectin 9 (Homo sapiens) (Q9Y336 whole entry): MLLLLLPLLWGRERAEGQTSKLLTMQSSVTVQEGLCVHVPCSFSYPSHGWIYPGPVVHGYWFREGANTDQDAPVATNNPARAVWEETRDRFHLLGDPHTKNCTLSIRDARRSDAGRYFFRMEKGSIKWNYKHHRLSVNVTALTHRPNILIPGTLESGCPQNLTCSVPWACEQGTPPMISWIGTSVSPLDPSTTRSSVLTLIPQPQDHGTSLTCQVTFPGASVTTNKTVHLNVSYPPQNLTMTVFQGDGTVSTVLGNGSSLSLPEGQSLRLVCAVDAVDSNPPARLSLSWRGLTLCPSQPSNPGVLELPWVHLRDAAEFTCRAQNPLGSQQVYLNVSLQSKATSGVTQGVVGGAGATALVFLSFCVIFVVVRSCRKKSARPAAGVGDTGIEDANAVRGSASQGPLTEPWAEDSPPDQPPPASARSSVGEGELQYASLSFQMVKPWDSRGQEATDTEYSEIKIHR

Trypanosoma cruzi = assay: Trypanosoma cruzi phosphomannomutase and mannose-1-phosphate guanylyltransferase assay; assay type: functional; conditions: 10 µM
[5] = target: T2, Arginase-2, mitochondrial (Homo sapiens) (UniProt P78540); assay: in vitro enzyme assay to detect the production of urea directly proportional to the activity of Arginase II; assay type: functional; conditions: 33.3 µM; note: in the data most compounds retested in dose-response had high values
T2 sequence (whole entry): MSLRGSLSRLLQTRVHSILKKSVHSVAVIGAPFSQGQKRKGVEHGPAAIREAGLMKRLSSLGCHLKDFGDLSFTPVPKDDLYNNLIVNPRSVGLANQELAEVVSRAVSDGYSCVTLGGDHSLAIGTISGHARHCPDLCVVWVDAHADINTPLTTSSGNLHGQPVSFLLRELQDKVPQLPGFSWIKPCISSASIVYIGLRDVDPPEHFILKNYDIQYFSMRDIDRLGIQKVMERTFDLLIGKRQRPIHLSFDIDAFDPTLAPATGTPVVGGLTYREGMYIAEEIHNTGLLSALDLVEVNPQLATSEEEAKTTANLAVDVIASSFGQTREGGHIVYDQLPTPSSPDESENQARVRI

[6] = target: T3, Proteasome subunit beta (Trypanosoma cruzi) (UniProt O96673); assay: Trypanosoma cruzi proteasome chymotrypsin-like activity (TcProtChymo) assay.; note: in the data most compounds retested in dose-response had high values; assay type: functional; conditions: 9.37 µM
T3 sequence (whole entry): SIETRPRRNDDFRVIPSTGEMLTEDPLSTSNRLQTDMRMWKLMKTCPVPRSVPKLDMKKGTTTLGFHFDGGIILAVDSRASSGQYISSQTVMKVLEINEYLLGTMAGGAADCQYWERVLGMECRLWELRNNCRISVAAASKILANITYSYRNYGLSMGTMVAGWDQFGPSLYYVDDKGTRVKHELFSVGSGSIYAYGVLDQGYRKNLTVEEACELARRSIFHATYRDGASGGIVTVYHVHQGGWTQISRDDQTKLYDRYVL

Homo sapiens = organism: Homo sapiens; assay: To identify inhibition of the IFN signalling (Jak-Stat) pathway via expression of an eGFP reporter gene under the control of an IFN-stimulated response element (ISRE) containing MxA promoter.; assay type: functional; conditions: 30 µM
[7] = target: T4, Tyrosyl-tRNA synthetase, putative (Trypanosoma cruzi (strain CL Brener)) (UniProt Q4DSP6); assay: Trypanosoma cruzi tyrosyl tRNA synthetase (TcYRS) _High Tyrosine SOP; assay type: functional; conditions: 30 µM; note: in the data most compounds retested in dose-response had high values
T4 sequence (whole entry): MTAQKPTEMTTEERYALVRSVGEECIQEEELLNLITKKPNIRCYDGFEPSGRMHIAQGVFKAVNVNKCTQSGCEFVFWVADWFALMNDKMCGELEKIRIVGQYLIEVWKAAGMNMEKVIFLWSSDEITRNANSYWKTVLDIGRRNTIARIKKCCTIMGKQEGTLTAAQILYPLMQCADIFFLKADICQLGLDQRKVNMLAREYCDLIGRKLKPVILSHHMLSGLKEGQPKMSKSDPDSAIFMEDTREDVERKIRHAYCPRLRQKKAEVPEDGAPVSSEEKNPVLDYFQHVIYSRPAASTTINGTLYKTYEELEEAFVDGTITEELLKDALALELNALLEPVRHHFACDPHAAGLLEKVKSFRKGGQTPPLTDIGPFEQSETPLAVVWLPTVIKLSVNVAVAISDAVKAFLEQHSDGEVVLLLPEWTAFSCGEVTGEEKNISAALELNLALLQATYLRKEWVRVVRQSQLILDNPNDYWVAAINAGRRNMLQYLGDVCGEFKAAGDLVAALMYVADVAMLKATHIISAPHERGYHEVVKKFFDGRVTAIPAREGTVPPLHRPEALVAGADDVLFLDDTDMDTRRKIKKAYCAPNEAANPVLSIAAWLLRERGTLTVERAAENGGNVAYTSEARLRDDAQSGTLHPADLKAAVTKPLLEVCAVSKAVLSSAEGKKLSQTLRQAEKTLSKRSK

[8] = target: T4, Tyrosyl-tRNA synthetase, putative (Trypanosoma cruzi (strain CL Brener)); assay: Trypanosoma cruzi tyrosyl tRNA synthetase (TcYRS) SOP; assay type: functional; conditions: 30 µM
[9] = target: Chromo domain-containing protein 1 (Saccharomyces cerevisiae (strain ATCC 204508 / S288c) (Baker's yeast)) (UniProt P32657); assay: ScCHD-1 Enzyme Inhibition Assay; assay type: functional; conditions: 30 µM; note: in the data most compounds retested in dose-response had high values
Chain of Chromo domain-containing protein 1 (Saccharomyces cerevisiae (strain ATCC 204508 / S288c) (Baker's yeast)) (P32657 whole entry, the tested form may be a part): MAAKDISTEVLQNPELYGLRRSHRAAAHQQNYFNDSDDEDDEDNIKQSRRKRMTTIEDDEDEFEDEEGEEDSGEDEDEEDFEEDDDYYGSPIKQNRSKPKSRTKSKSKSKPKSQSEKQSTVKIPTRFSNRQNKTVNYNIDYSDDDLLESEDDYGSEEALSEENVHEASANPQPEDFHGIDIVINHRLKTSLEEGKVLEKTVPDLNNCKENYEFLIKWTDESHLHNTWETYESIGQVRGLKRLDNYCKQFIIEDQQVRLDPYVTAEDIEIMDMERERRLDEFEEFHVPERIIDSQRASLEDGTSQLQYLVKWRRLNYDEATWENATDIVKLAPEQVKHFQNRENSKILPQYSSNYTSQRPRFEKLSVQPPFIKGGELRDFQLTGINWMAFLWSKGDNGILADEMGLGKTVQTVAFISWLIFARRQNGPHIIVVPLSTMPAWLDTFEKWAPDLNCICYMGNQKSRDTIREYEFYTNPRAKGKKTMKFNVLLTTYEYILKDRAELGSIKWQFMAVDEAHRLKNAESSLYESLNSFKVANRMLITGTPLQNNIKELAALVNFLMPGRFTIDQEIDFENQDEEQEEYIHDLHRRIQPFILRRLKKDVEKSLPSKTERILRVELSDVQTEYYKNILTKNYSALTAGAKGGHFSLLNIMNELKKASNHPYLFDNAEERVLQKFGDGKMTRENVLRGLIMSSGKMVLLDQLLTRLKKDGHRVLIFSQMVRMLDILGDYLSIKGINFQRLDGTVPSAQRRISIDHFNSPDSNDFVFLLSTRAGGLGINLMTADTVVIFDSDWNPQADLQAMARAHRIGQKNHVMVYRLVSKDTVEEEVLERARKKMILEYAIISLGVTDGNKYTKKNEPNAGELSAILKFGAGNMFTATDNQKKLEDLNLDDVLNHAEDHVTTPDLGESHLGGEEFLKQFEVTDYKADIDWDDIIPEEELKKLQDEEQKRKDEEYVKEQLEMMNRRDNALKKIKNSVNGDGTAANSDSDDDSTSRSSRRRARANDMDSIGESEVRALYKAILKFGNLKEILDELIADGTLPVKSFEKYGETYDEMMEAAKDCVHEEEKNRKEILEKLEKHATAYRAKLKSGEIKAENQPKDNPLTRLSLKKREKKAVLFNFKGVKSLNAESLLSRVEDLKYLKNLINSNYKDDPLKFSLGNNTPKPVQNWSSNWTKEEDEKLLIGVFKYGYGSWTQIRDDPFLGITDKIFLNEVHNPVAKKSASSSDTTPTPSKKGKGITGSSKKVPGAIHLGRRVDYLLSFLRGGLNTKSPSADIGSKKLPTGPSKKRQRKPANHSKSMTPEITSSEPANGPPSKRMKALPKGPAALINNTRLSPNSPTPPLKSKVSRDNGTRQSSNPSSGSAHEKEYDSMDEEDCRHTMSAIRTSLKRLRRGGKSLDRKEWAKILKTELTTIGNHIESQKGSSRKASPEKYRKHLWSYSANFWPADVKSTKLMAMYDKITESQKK

Compound	Percent Effect [1] [%]	Percent Effect [2] [%]	Percent Effect [3] [%]	Percent Effect [4] [%]	Percent Effect (Trypanosoma cruzi) [%]	Percent Effect [5] [%]	Percent Effect [6] [%]	Percent Effect (Homo sapiens) [%]	Percent Effect [7] [%]	Percent Effect [8] [%]	Percent Effect [9] [%]
CC(NC1(CNC(=O)CC(C)(C)C)CCOCC1)c1ccccc1 (stereo unspecified)	-5.63	8.11	1.15	15.6	-0.684	4.22	9.19	-9.78	3.23	11.1	-2.98
CCCS(=O)(=O)N1CCN(c2cc(-n3cnc(C)c3C)nc(C)n2)CC1	-2.71	0	2.33	-0.358	-3.25	9.65	3.16	-2.89	1.07	-3.7	2.9
CNc1cc(C)nc(C2CN(Cc3ccc(C)nc3)CCO2)c1 (stereo unspecified)	-2.49	4.05	9.63	-3.85	-1.19	-0.696	4.84	0.717	3.23	3.9	-10.8
O=C(NCCNc1ncccn1)N1CCCC(C(F)(F)F)C1 (stereo unspecified)	-2.28	10.8	3.11	-0.403	-2.12	-1.43	7.59	6.58	4.76	19.5	-5.39
CCc1nnc2n1CCN(C(=O)c1cc3ccc(F)cc3nc1C)C2	-5.47	15.6	4.64	3.18	1.12	-3.92	6.59	-1.03	11.7	21.9	-6.09
CCc1nc(CCNC(=O)NC2CC2)sc1C	-5.62	0	-1.43	-3.96	0	1.67	9.89	5.25	6.93	-1.22	-6.36
Cc1nccn1CCC1CCCCN1Cc1ccc(N(C)C)nc1 (stereo unspecified)	-1.41	5.33	-3.72	-2.2	-6.91	4.69	21.4	9.79	0.546	11.1	-5.71
CC(C)(C)OC(=O)NC(C)(C)c1noc(CN2CCCCC2)n1	-5.9	8	-1.12	-1.61	-3.02	1.04	9.07	13.4	2.73	8.64	-7.41
Cc1ncc(CNC(=O)c2nn(C)c3c2CS(=O)(=O)CC3)s1	-3.9	9.33	3.53	5.84	3.73	-6.16	13.3	4.95	9.52	12.8	-9.87
Cn1cnnc1S(=O)(=O)C1CCN(S(=O)(=O)c2ccc(F)c(Cl)c2)CC1	-0.452	-5.48	9.53	-2.11	-1.37	1.36	7.1	8.21	-1.07	0	-1.74
CC(=O)N1CC[C@@H]2CN(C(=O)c3ccco3)CCO[C@@H]2C1	0.266	13.3	8.75	0.752	-4.33	6.29	12.8	-9.46	3.19	3.85	-2.25
CCn1nc(C)c2nnn(CC(=O)Nc3c(C)cccc3C)c(=O)c21	-7.15	17.3	-10.2	-3.51	5.5	-2.99	5.73	4.38	6.35	12.8	-16.1
O=C(NCCC1CCCO1)c1ccccc1N1CCOCC1 (stereo unspecified)	-4.55	2.74	-1.11	12.4	4.56	-5.99	10.7	8.12	10.4	18.5	-2.02
NC(=O)c1csc(C(=O)N2CCCC(n3ccnc3)C2)c1 (stereo unspecified)	-5.24	3.8	5.04	3	2.56	1.5	7.72	-1.55	4.17	15.2	-9.55
O=C1CCCCN1c1cccc(CNC2CCCC2)c1	-1.28	0	5.47	3.26	2.06	2.74	8.49	-9.59	2.86	7.06	-7.72
CCC(NC(=O)C1CCN(S(=O)(=O)N(C)C)CC1)c1ccc(C)c(C)c1 (stereo unspecified)	0.26	0	0.886	1.28	-2.46	19.3	8.82	-10.2	-2.15	1.24	-0.385
